High-throughput results from PubChem.
BoNT-A LC inh2: BoNT A light chain protease inhibition; 0.17% of 360,000 active; multiplex microsphere protease substrate cleavage, flow cytometry; inhibition, % at 10 µM; also: plate controls were buffer without enzyme for full effect and enzyme alone for no effect
Anthrax LF inh2: blocks Bacillus anthracis lethal factor protease. P15917. AID 588501. multiplex microsphere protease cleavage assay, LF. 0.12% of 360,000 active. inhibition, % at 10 µM; also: plate controls were buffer without enzyme for full effect and enzyme alone for no effect
Vc quorum ag: inducers of Vibrio cholerae quorum light production without autoinducers. V. cholerae BH1578 lux reporter, luminescence, 6 h. activation, % at 18.7 µM. 0.16% of 350,000 active. AID 588436; in the data active = activation mostly above about 9.7%, no sharp cut-off; inconclusive = no clear call, values can overlap the other calls; inactive = mostly below about 3.7%
BoNT F protease: inhibitors of Botulinum neurotoxin F light chain protease; Multiplex microsphere protease cleavage assay, flow cytometry; AID 588497; 0.22% of 360,000 active; inhibition, % at 10 µM; in the data active = inhibition above about 35%, passing the limit was not always enough; inconclusive = no clear call, values can overlap the other calls; also: plate controls were buffer without enzyme for full effect and enzyme alone for no effect
Autofluor counter: compound fluorescence in toxin protease inhibitor counterscreen. fluorescence intensity (concentration not given with the values). compound autofluorescence counterscreen, microsphere flow cytometry; stronger effect = higher value. AID 624483. 3.1% of 360,000 active; in the data active = fluorescence intensity above about 16000; inconclusive = no clear call, values can overlap the other calls
Active calls of the source: *; i = inactive; ? = inconclusive. In the library only some 3.5% were active in any assay of this set; here they are far more common. Rule as the data show it, unless noted: active = inhibition above about 30%; inconclusive = no clear call, values can overlap the other calls; inactive = below that.

SMILES | BoNT-A LC inh2 | Anthrax LF inh2 | Vc quorum ag | BoNT F protease | Autofluor counter
CC(=O)Nc1cccc(N2CCCC2=O)c1 | -6 | 0 | 0 | -8 | 25393*
CC(C)C(c1nnnn1C1CCCC1)N1CCCc2ccccc21 (stereo unspecified) | -3 | -2 | 3 | -2 | 24060*
Cc1cc(C)n2nc(SCCC(=O)NCCc3ccccc3)nc2n1 | 3 | -1 | i | 0 | 18555*
CCOc1cc(S(=O)(=O)n2cc(-c3ccc(F)cc3)c(N)n2)cc(OCC)c1OCC | 1 | -2 | 0 | -9 | 2809
CC1CCN(S(=O)(=O)c2ccc3c(c2)c(=O)c(C(=O)NCc2ccco2)cn3C)CC1 | 2 | 0 | 0 | 38* | 3321
CSc1ccccc1C(=O)NCC1CCCO1 (stereo unspecified) | 5 | -2 | 0 | 9 | 18506*
CC(/C=N/NC(=O)c1cccs1)=C\c1ccco1 | 0 | -1 | i | -8 | 4223
O=C(CSc1nccn1-c1ccccc1)NCc1ccc(F)cc1 | 0 | -3 | 0 | 1 | 4927
N=c1n(CCCOc2ccccc2Cl)c2ccccc2n1CC(N)=O | -1 | -4 | -4 | -8 | 5237
COc1cc(Br)cc(CN2CCN(C/C=C/c3ccccc3)CC2)c1O | -2 | -6 | i | -12 | 11697
CCOC(=O)c1c(C)c(C(=O)NCCCOC)c(C)n1C | ? | -2 | -3 | 0 | 20527*
O=C(c1ccc2c(=O)n(Cc3ccc4c(c3)OCO4)c(=S)[nH]c2c1)N1CCCCC1 | 3 | -2 | 0 | 3 | 22165*
Cc1c(Cl)cccc1NC(=O)CCN1C(=O)C2CC=CCC2C1=O (stereo unspecified) | 1 | 0 | 2 | -3 | 5209
CS(=O)(=O)Nc1ccc(C(=O)NCCC2=CCCCC2)cc1 | ? | -1 | i | -6 | 24230*
Cc1cccc(NC(=S)NNC(=O)c2csc(C(C)C)c2)c1 | 0 | -8 | 0 | 2 | 9154
COc1ccc(C(=O)O)cc1S(=O)(=O)Nc1ccccc1-c1ccccc1 | -5 | 5 | i | -14 | 3316
CCC(=O)c1ccc(OCC(O)CN2CCN(S(=O)(=O)N3CCCCC3)CC2)cc1 (stereo unspecified) | 0 | 0 | 3 | -6 | 2758
NC(=O)NC(CC(=O)NNC(=O)c1cccs1)c1ccc(Cl)cc1 (stereo unspecified) | 0 | 3 | i | -4 | 3441
CCc1nc2c(OCc3cc(Cl)cc(Cl)c3)cccn2c1N(C)C(=O)c1ccc(OC)cc1 | 0 | 4 | -1 | 0 | 3851
Cc1noc(C)c1S(=O)(=O)Nc1ccccc1N1CCOCC1 | 0 | 7 | 0 | 5 | 5933
Cc1ccc(SCc2[nH]nc3c2C(c2ccc(C)o2)C(C#N)=C(N)O3)cc1 (stereo unspecified) | 0 | -5 | 0 | -4 | 19530*
COc1ccc(-c2nnc(SCC(=O)NCCc3ccccc3)o2)cc1 | 0 | 0 | 1 | 4 | 2963
CC1=C(C#N)C(NC(=O)C2CCCCC2)(C(F)(F)F)C(=O)N1 (stereo unspecified) | 0 | -4 | i | 3 | 22461*
Cc1cccc2cc(C(c3nnnn3Cc3ccccc3)N3CCN(C)CC3)c(=O)[nH]c12 (stereo unspecified) | 1 | 0 | 0 | 1 | 19831*
O=C(CN1CCCCC1)Nc1ccc(Br)cc1[N+](=O)[O-] | 1 | 4 | 48* | -3 | 4631
SMILES | BoNT-A LC inh2 | Anthrax LF inh2 | Vc quorum ag | BoNT F protease | Autofluor counter
O=S(=O)(NC1=NCCCCC1)c1ccc2sc(NS(=O)(=O)c3ccc4ccccc4c3)nc2c1 | -1 | -4 | i | 2 | 4804
O=C(NCCCCCCNC(=O)C1CCCC1)C1CCCC1 | ? | -3 | -3 | 0 | 21472*
COc1ccc(NC(=O)C2C3C=CC(C3)C2C(=O)NCc2ccco2)cc1 (stereo unspecified) | -1 | 0 | -13 | -1 | 16864*
CC(=O)c1cccc(NC(=O)Nc2cnn(Cc3ccc(Cl)cc3Cl)c2)c1 | -1 | -2 | -12 | -4 | 22775*
Cc1ccc(OCCNC(=O)Cc2ccc(S(=O)(=O)N3CCOCC3)s2)cc1 | -4 | -7 | -4 | -18 | 7091
CN(C)S(=O)(=O)c1ccc(Cl)c(C(=O)OCC(=O)c2ccco2)c1 | 0 | -4 | 0 | 2 | 3833
COc1ccc(NC(=O)CN(c2ccc(C)cc2)S(=O)(=O)c2c(C)nn(C)c2C)cc1 | 0 | -2 | 0 | 3 | 4489
c1ccc(OCc2nn3c(-c4ccccn4)nnc3s2)cc1 | 0 | -11 | 0 | -1 | 9463
COC(=O)c1cccc(C(=O)N2CCCC(Nc3ccc(C)c(C)c3)C2)c1 (stereo unspecified) | 0 | -1 | -1 | -7 | 5108
Cc1nnc(NC(=O)C2CCN(c3cnccn3)CC2)s1 | 0 | -2 | -2 | 0 | 22414*
COc1cc(NC(=O)C2CC(c3cccc(OC)c3OC)=NO2)cc(OC)c1OC (stereo unspecified) | 3 | -2 | i | 2 | 22158*
Cn1cc(Br)c(C(=O)NC2C3CC4CC(C3)CC2C4)n1 (stereo unspecified) | ? | -1 | -2 | -3 | 20443*
Cc1ncoc1C(=O)Nc1ccc2c(c1)OCCO2 | 6 | -5 | 0 | 6 | 18125*
O=C(NCCOc1ccccc1)c1cc(C(=O)NCCOc2ccccc2)cc([N+](=O)[O-])c1 | 2 | -8 | i | -1 | 10957
COc1cc(C2Nc3cccc4cccc(c34)N2)ccc1O | -5 | -15 | i | ? | 3240
C=CCNc1nc(-c2ccc(OC)cc2OC)cs1 | ? | -3 | -4 | 1 | 21095*
CC(=O)c1cc2c(cc1NS(=O)(=O)c1cccc(C(=O)O)c1)OCO2 | 2 | 9 | -4 | 1 | 2912
Cc1cc(N2CCCC2)nc2ccccc12 | 0 | -9 | 0 | 2 | 3315
CN(C)C1(CNC(=O)C2CCN(S(=O)(=O)c3cccc(C(F)(F)F)c3)CC2)CCCCC1 | 0 | 4 | i | -2 | 5237
CCCN(CCC)C(=O)CSc1nc2ccccc2c(=O)n1CC1COc2ccccc2O1 (stereo unspecified) | 0 | ? | 0 | -2 | 6926
Cc1nn2cnnc2c(C)c1Cc1ccc(Cl)cc1 | 1 | -5 | i | 0 | 3048
CCn1nnnc1-c1ccc(OC)c(S(=O)(=O)Nc2ccc(C)c(C)c2)c1 | -2 | 0 | i | -28 | 2334
COc1ccccc1C(=O)NCc1ccco1 | 1 | -9 | -5 | 24 | 4247
CN(C)C(=O)CSc1nnc(CCN)o1 | -1 | 0 | i | 1 | 22720*
COc1ccc2c(c1)CCc1c(C(=O)NCCCn3ccnc3)noc1-2 | 1 | -2 | 2 | 0 | 22596*
COc1ccc(C(=O)NC2CCCCCCC2)cc1OC | -3 | 14 | i | ? | 4015
